# Active and inactive are the calls of the source. Calls come from the whole dose curve; as a rule, active = well fitted curve in the direction sought with a large enough effect in the repeat runs; inconclusive = weak or mixed curves; inactive = flat fitted curve, though single readings scatter.
# Experiment: qHTS assay to test for compound auto fluorescence at 460 nm (blue) in HepG2 cells (AID 720687)
# Conditions: autofluorescence 405/460 nm, 1 h; series mostly up to 46 µM; fluorescence, % of fluorescent control: at the top concentration
# Source text: U.S. Tox21 Program National Center for Advancing Translational Sciences [NCATS] NIH Chemical Genomics Center [NCGC] U.S. Environmental Protection Agency [EPA] National Institutes of Environmental Health Sciences [NIEHS] National Toxicology Program [NTP] U.S. Food and Drug Administration [FDA] Tox21 Assay Overview: Compound auto fluorescence often interferes with screening of the compound library against various biological targets and signaling pathways. Some of these compounds may have fluorophoric properties. Such properties may interfere with the assay outputs resulting in false positives and/or negatives. To decrease such complications and ensure the compound activities are relevant in terms of biological response, the Tox21 10K compound library was screened for auto fluorescence. From the fluorophores used as reporter signals in our screening assays, the auto fluorescence equivalencies of compounds against three fluorophores have been evaluated: Triamterene, Fluorescein and Rose Bengal sodium for blue, green and red fluorescence, respectively. The fluorescence intensities were measured using Excitation/Emission wavelengths at 405/460nm, 485/535nm and 540/590nm for blue, green and red labels, respectively. This assay includes the blue fluorescence data.
# Tox21 Assay Protocol Summary: 2,000 HepG2 cells in 5 uL of culture medium (MEM containing 10% FBS) per well were dispensed into black wall/clear bottom 1536-well plates using a Multidrop Combi Dispenser (ThermoFisher Scientific, Waltham, MA). The assay plates were incubated overnight at 37 C to allow cell attachment to the well bottom, followed by the transfer of 23 nL compound or DMSO vehicle by a pintool work station (Kalypsys , San Diego, CA). After the assay plates were incubated for 1 hr at 37 C and 5% CO2, fluorescence intensities in the assay plates were measured by an Envision (PerkinElmer, Shelton, CT) plate reader using three labels for measuring blue, green and red fluorescence at […] 460, 535 and 590 nm respectively.
# % is set by controls: 0 for no effect and ±100 for the full control effect.
Structure (SMILES),"fluorescence, % of fluorescent control",outcome
C=C[Si](OC(=C)C)(OC(=C)C)OC(=C)C,0.107% [at 91.3 µM] (inactive),–
OCCCC1CCCCC1,-0.137% [at 91.3 µM] (inactive),–
CCCN(CCC)CCc1cccc2c1CC(=O)N2,0.0487% (inactive),–
CC/C=C\CC/C=C/C(OCC)OCC,0.0073% [at 91.3 µM] (inactive),–
CC/C=C\CC/C=C/CO,0.0039% [at 91.3 µM] (inactive),–
CCn1nc(C(=O)O)c(=O)c2cc3c(cc21)OCO3,0.0401% [at 18.6 µM] (inactive),–
CC(C)c1cc2c(cc1S(=O)(=O)O)[C@@]1(C)CCC[C@@](C)(C(=O)O)[C@@H]1CC2,-0.0218% (inactive),–
NS(=O)(=O)c1cc2c(cc1Cl)NC(C1CC3C=CC1C3)NS2(=O)=O (stereo not given),-0.0864% (inactive),–
N=C(N)c1ccc2cc(OC(=O)c3ccc(N=C(N)N)cc3)ccc2c1,0.481% (inactive),–
CCSC(=O)N(CC(C)C)CC(C)C,-0.0715% [at 91.3 µM] (inactive),–
CC(=O)c1ccccc1O,0.0057% [at 91.3 µM] (inactive),–
Nc1ccccc1S(=O)(=O)O,0.426% [at 91.3 µM] (inactive),–
O=c1cc(-c2ccccc2)oc2ccccc12,–,inactive
CCO[Si](CCC1CCC2OC2C1)(OCC)OCC (stereo not given),0.0012% [at 91.3 µM] (inactive),–
CC1(C)C(O)C(C)(C)C1O (stereo not given),-0.0663% [at 91.3 µM] (inactive),–
COc1c(N2C[C@@H]3CCCN[C@@H]3C2)c(F)cc2c(=O)c(C(=O)O)cn(C3CC3)c12,–,inactive
NC(=O)Nc1ccccc1,-0.154% [at 91.3 µM] (inactive),–
CCC(=O)OC(C)c1ccccc1 (stereo not given),-0.225% [at 91.3 µM] (inactive),–
CCOC(=O)CCC(C)=O,0.0974% [at 91.3 µM] (inactive),–
N=c1nc(N2CCCCC2)cc(N)n1O,-0.091% (inactive),–

Structure (SMILES),"fluorescence, % of fluorescent control",outcome
N[C@H]1CN(c2c(F)cc3c(=O)c(C(=O)O)cn(C4C[C@H]4F)c3c2Cl)CC12CC2 (stereo not given in full),-0.104% (inactive),–
CN(C(=O)c1c(O)c2ccccc2n(C)c1=O)c1ccccc1,-0.0911% (inactive),–
CC(C)(c1ccc(O)cc1)c1ccc(O)cc1,–,inactive
O=c1cc(CO)occ1O,–,inactive
c1ccc([C@H]2CN3CCSC3=N2)cc1,-0.0376% (inactive),–
C=C(C)C(=O)OCCCCCCCC(C)C,-0.0411% [at 91.3 µM] (inactive),–
Cc1c(NC(C)C)c(=O)n(-c2ccccc2)n1C,-0.0414% (inactive),–
CC(C)CCCC(C)N (stereo not given),-0.0676% (inactive),–
O=C1CCCCCCCCCCCN1,–,inactive
CC(=O)OCC(=O)[C@@]1(O)CC[C@H]2[C@@H]3CCC4=CC(=O)CC[C@]4(C)[C@H]3C(=O)C[C@@]21C,-0.192% (inactive),–
OCCOc1ccc(OCCO)cc1,0.102% [at 95.7 µM] (inactive),–
NCCCNCCSP(=O)(O)O,-0.101% (inactive),–
ClC(Cl)(Br)Br,0.137% [at 91.3 µM] (inactive),–
CCO/C([O-])=N/c1c[n+](N2CCOCC2)no1,0.0707% [at 18.6 µM] (inactive),–
O=C(O)CCCl,-0.0935% [at 95.7 µM] (inactive),–
COC(=O)CCSCCC(=O)OC,0.0496% [at 91.3 µM] (inactive),–
C[C@H]1C[C@@H](O)CC(C)(C)C1,0.0299% [at 91.3 µM] (inactive),–
Nc1c[n+](N2CCOCC2)no1,0.22% (inactive),–
Cc1cc(O)cc2c1O[C@](C)(CCC[C@H](C)CCC[C@H](C)CCCC(C)C)CC2,–,inactive
CS(=O)(=O)O,0.0361% [at 91.3 µM] (inactive),–

# — PubChem BioAssay (Tox21)
